{
  "source": "the supplement of paper PMC8728848",
  "binders": {"B1": {"name": "StdA (Salmonella typhimurium), Q8Z3Z0 (protein)", "chain": "MAAAGMMYGASVFAADTTPTAGPFGSGKILFTGTITNSPCDIAPGDDAITVPFGQISYRKLNTANATTDSKPFTIHLQNCAFDPNETTIAGSAGKMSKVTVSFSGTADTSGKAYVSTGSAQHVGVQLLKGDNTSLITPNTPMPDGDAQQLQAGNNELNFFARLIALTDAATPGDVNASVTYTLKYL"}},
  "assay_in_all_cases": "glycan array binding signal (z-score within array); higher = stronger binding",
  "settings_in_all_cases": "glycan notation: IUPAC condensed, linker removed",
  "key": {"Fuc(a1-2)Gal(b1-3)GlcNAc": {"target": "Fuc(a1-2)Gal(b1-3)GlcNAc", "method_in_brief": "(§1)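 The binding signal is a Z-score computed within each array. Data were drawn from 3228 arrays in the Consortium for Functional Glycomics database, restricted to those with a known protein sequence. Scores were averaged over arrays of the same protein sequence at different concentrations or buffers, and over linkers, and negative values can be taken as non-binding.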"}, "[1]": {"target": "Fuc(a1-2)Gal(b1-3)GlcNAc(b1-2)Man(a1-3)[Fuc(a1-2)Gal(b1-3)GlcNAc(b1-2)Man(a1-6)]Man(b1-4)GlcNAc(b1-4)GlcNAc", "method_in_brief": "as §1"}, "Fuc(a1-2)Gal(b1-4)Glc6S": {"target": "Fuc(a1-2)Gal(b1-4)Glc6S", "method_in_brief": "as §1"}, "[2]": {"target": "Fuc(a1-2)Gal(b1-4)GlcNAc(b1-3)Gal(b1-4)GlcNAc(b1-3)Gal(b1-4)GlcNAc", "method_in_brief": "as §1"}, "[3]": {"target": "Fuc(a1-2)Gal(b1-4)[Fuc(a1-3)]GlcNAc(b1-2)Man(a1-3)[Fuc(a1-2)Gal(b1-4)[Fuc(a1-3)]GlcNAc(b1-2)Man(a1-6)]Man(b1-4)GlcNAc(b1-4)GlcNAc", "method_in_brief": "as §1"}, "[4]": {"target": "Fuc(a1-2)[Gal(a1-3)]Gal(b1-4)GlcNAc(b1-2)Man(a1-3)[Fuc(a1-2)[Gal(a1-3)]Gal(b1-4)GlcNAc(b1-2)Man(a1-6)]Man(b1-4)GlcNAc(b1-4)GlcNAc", "method_in_brief": "as §1"}, "[5]": {"target": "Fuc(a1-3)[Gal3S(b1-4)]Glc6S", "method_in_brief": "as §1"}, "[6]": {"target": "Fuc(a1-3)[Gal3S(b1-4)]GlcNAc", "method_in_brief": "as §1"}, "[7]": {"target": "Fuc(a1-3)[Neu5Ac(a2-3)]Gal(b1-4)GlcNAc(b1-3)GalNAc", "method_in_brief": "as §1"}, "Gal(a1-3)Gal(b1-4)Glc": {"target": "Gal(a1-3)Gal(b1-4)Glc", "method_in_brief": "as §1"}, "[8]": {"target": "Gal(a1-3)Gal(b1-4)[Fuc(a1-3)]GlcNAc(b1-2)Man(a1-3)[Gal(a1-3)Gal(b1-4)[Fuc(a1-3)]GlcNAc(b1-2)Man(a1-6)]Man(b1-4)GlcNAc(b1-4)GlcNAc", "method_in_brief": "as §1"}, "[9]": {"target": "Gal(b1-3)[Fuc(a1-4)]GlcNAc(b1-2)Man(a1-3)[Gal(b1-3)[Fuc(a1-4)]GlcNAc(b1-2)Man(a1-6)]Man(b1-4)GlcNAc(b1-4)GlcNAc", "method_in_brief": "as §1"}, "Gal3S6S(b1-4)GlcNAc6S": {"target": "Gal3S6S(b1-4)GlcNAc6S", "method_in_brief": "as §1"}, "Gal6S(b1-4)GlcNAc6S": {"target": "Gal6S(b1-4)GlcNAc6S", "method_in_brief": "as §1"}, "[10]": {"target": "GalNAc(b1-3)Gal(a1-4)Gal(b1-4)GlcNAc(b1-3)Gal(b1-4)Glc", "method_in_brief": "as §1"}, "[11]": {"target": "GalNAc(b1-4)GlcNAc(b1-2)Man(a1-3)[GalNAc(b1-4)GlcNAc(b1-2)Man(a1-6)]Man(b1-4)GlcNAc(b1-4)GlcNAc", "method_in_brief": "as §1"}, "[12]": {"target": "GlcNAc(b1-3)[GlcNAc(b1-6)]GalNAc", "method_in_brief": "as §1"}, "[13]": {"target": "GlcNAc(b1-6)Gal(b1-4)GlcNAc", "method_in_brief": "as §1"}, "GlcNAc3Prop(b1-4)GlcNAc": {"target": "GlcNAc3Prop(b1-4)GlcNAc", "method_in_brief": "as §1"}, "[14]": {"target": "GlcNAc6S(b1-3)Gal(b1-4)GlcNAc", "method_in_brief": "as §1"}, "[15]": {"target": "Man(a1-2)Man(a1-2)Man(a1-6)[Man(a1-3)]Man", "method_in_brief": "as §1"}, "[16]": {"target": "Man(a1-2)Man(a1-3)[Man(a1-2)Man(a1-6)]Man", "method_in_brief": "as §1"}, "[17]": {"target": "Man(a1-3)[Man(a1-6)]Man(a1-6)[Man(a1-2)Man(a1-3)]Man(b1-4)GlcNAc(b1-4)GlcNAc", "method_in_brief": "as §1"}, "[18]": {"target": "Man(a1-3)[Man(a1-6)]Man(a1-6)[Man(a1-3)]Man(b1-4)GlcNAc(b1-4)GlcNAc", "method_in_brief": "as §1"}, "Neu5Ac(a2-3)Gal(b1-4)Glc": {"target": "Neu5Ac(a2-3)Gal(b1-4)Glc", "method_in_brief": "as §1"}, "[19]": {"target": "Neu5Ac(a2-3)Gal(b1-4)GlcNAc6S", "method_in_brief": "as §1"}, "[20]": {"target": "Neu5Ac(a2-3)Gal(b1-4)[Fuc(a1-3)]GlcNAc", "method_in_brief": "as §1"}, "[21]": {"target": "Neu5Ac(a2-3)Gal6S(b1-4)GlcNAc", "method_in_brief": "as §1"}, "[22]": {"target": "Neu5Ac(a2-3)Gal6S(b1-4)[Fuc(a1-3)]GlcNAc", "method_in_brief": "as §1"}, "[23]": {"target": "Neu5Ac(a2-3)[GalNAc(b1-4)]Gal(b1-4)GlcNAc", "method_in_brief": "as §1"}, "[24]": {"target": "Neu5Ac(a2-6)Gal(b1-4)GlcNAc(b1-3)Gal(b1-3)GlcNAc", "method_in_brief": "as §1"}, "[25]": {"target": "Neu5Ac(a2-6)Gal(b1-4)GlcNAc(b1-3)Gal(b1-4)GlcNAc", "method_in_brief": "as §1"}, "[26]": {"target": "Neu5Ac(a2-6)Gal(b1-4)GlcNAc(b1-3)Gal(b1-4)[Fuc(a1-3)]GlcNAc(b1-3)Gal(b1-4)[Fuc(a1-3)]GlcNAc", "method_in_brief": "as §1"}},
  "note": "About 410 targets per protein were measured; listed, in parts, are those with the strongest signals and a random draw of the rest.",
  "data": [
    {"binder": "B1", "values": [
      {"measurement": "glycan array binding signal (z-score)", "setting": "Fuc(a1-2)Gal(b1-3)GlcNAc", "value": -0.15},
      {"measurement": "glycan array binding signal (z-score)", "setting": "[1]", "value": 10.3},
      {"measurement": "glycan array binding signal (z-score)", "setting": "Fuc(a1-2)Gal(b1-4)Glc6S", "value": 0.205},
      {"measurement": "glycan array binding signal (z-score)", "setting": "[2]", "value": 0.168},
      {"measurement": "glycan array binding signal (z-score)", "setting": "[3]", "value": 2.3},
      {"measurement": "glycan array binding signal (z-score)", "setting": "[4]", "value": -0.604},
      {"measurement": "glycan array binding signal (z-score)", "setting": "[5]", "value": 6.5},
      {"measurement": "glycan array binding signal (z-score)", "setting": "[6]", "value": 0.034},
      {"measurement": "glycan array binding signal (z-score)", "setting": "[7]", "value": 4.78},
      {"measurement": "glycan array binding signal (z-score)", "setting": "Gal(a1-3)Gal(b1-4)Glc", "value": 0.257},
      {"measurement": "glycan array binding signal (z-score)", "setting": "[8]", "value": 4.97},
      {"measurement": "glycan array binding signal (z-score)", "setting": "[9]", "value": 5.67},
      {"measurement": "glycan array binding signal (z-score)", "setting": "Gal3S6S(b1-4)GlcNAc6S", "value": -0.494},
      {"measurement": "glycan array binding signal (z-score)", "setting": "Gal6S(b1-4)GlcNAc6S", "value": -0.164},
      {"measurement": "glycan array binding signal (z-score)", "setting": "[10]", "value": 0.837},
      {"measurement": "glycan array binding signal (z-score)", "setting": "[11]", "value": 3.5},
      {"measurement": "glycan array binding signal (z-score)", "setting": "[12]", "value": 0.036},
      {"measurement": "glycan array binding signal (z-score)", "setting": "[13]", "value": 0.557},
      {"measurement": "glycan array binding signal (z-score)", "setting": "GlcNAc3Prop(b1-4)GlcNAc", "value": -0.424},
      {"measurement": "glycan array binding signal (z-score)", "setting": "[14]", "value": 1.03},
      {"measurement": "glycan array binding signal (z-score)", "setting": "[15]", "value": -0.088},
      {"measurement": "glycan array binding signal (z-score)", "setting": "[16]", "value": -0.749},
      {"measurement": "glycan array binding signal (z-score)", "setting": "[17]", "value": -0.109},
      {"measurement": "glycan array binding signal (z-score)", "setting": "[18]", "value": -0.131},
      {"measurement": "glycan array binding signal (z-score)", "setting": "Neu5Ac(a2-3)Gal(b1-4)Glc", "value": -0.372},
      {"measurement": "glycan array binding signal (z-score)", "setting": "[19]", "value": -0.404},
      {"measurement": "glycan array binding signal (z-score)", "setting": "[20]", "value": -0.614},
      {"measurement": "glycan array binding signal (z-score)", "setting": "[21]", "value": -0.214},
      {"measurement": "glycan array binding signal (z-score)", "setting": "[22]", "value": -0.437},
      {"measurement": "glycan array binding signal (z-score)", "setting": "[23]", "value": -0.022},
      {"measurement": "glycan array binding signal (z-score)", "setting": "[24]", "value": -0.819},
      {"measurement": "glycan array binding signal (z-score)", "setting": "[25]", "value": -0.14},
      {"measurement": "glycan array binding signal (z-score)", "setting": "[26]", "value": 0.009}
    ]}
  ]
}
